In the supplement of paper PMC11001985:
Values without a mark were called inactive.

These targets were tested with C#CCNC(=O)CCSSCCC(=O)NCCc1ccc(C=O)c(C=O)c1 (assay: lysine labeling ratio R10:1 (500 µM / 50 µM probe), SILAC-ABPP in living cells; higher = lower intrinsic lysine reactivity toward the probe, active = 2 or less). Conditions: HeLa; probe concentrations 500 vs 50 µM.
How it was run: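 For each lysine, R is the median over forward and reverse replicates of the filtered median MS1 peptide ratio of high probe to low probe. The probe, an alkyne-tagged, disulfide-linked lysine probe, was given at 500 µM or 50 µM to living SILAC light and heavy HeLa cells in PBS at room temperature, with label swaps. Values are capped at 20.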

UniProt Q15149, sequence (Q15149 whole entry): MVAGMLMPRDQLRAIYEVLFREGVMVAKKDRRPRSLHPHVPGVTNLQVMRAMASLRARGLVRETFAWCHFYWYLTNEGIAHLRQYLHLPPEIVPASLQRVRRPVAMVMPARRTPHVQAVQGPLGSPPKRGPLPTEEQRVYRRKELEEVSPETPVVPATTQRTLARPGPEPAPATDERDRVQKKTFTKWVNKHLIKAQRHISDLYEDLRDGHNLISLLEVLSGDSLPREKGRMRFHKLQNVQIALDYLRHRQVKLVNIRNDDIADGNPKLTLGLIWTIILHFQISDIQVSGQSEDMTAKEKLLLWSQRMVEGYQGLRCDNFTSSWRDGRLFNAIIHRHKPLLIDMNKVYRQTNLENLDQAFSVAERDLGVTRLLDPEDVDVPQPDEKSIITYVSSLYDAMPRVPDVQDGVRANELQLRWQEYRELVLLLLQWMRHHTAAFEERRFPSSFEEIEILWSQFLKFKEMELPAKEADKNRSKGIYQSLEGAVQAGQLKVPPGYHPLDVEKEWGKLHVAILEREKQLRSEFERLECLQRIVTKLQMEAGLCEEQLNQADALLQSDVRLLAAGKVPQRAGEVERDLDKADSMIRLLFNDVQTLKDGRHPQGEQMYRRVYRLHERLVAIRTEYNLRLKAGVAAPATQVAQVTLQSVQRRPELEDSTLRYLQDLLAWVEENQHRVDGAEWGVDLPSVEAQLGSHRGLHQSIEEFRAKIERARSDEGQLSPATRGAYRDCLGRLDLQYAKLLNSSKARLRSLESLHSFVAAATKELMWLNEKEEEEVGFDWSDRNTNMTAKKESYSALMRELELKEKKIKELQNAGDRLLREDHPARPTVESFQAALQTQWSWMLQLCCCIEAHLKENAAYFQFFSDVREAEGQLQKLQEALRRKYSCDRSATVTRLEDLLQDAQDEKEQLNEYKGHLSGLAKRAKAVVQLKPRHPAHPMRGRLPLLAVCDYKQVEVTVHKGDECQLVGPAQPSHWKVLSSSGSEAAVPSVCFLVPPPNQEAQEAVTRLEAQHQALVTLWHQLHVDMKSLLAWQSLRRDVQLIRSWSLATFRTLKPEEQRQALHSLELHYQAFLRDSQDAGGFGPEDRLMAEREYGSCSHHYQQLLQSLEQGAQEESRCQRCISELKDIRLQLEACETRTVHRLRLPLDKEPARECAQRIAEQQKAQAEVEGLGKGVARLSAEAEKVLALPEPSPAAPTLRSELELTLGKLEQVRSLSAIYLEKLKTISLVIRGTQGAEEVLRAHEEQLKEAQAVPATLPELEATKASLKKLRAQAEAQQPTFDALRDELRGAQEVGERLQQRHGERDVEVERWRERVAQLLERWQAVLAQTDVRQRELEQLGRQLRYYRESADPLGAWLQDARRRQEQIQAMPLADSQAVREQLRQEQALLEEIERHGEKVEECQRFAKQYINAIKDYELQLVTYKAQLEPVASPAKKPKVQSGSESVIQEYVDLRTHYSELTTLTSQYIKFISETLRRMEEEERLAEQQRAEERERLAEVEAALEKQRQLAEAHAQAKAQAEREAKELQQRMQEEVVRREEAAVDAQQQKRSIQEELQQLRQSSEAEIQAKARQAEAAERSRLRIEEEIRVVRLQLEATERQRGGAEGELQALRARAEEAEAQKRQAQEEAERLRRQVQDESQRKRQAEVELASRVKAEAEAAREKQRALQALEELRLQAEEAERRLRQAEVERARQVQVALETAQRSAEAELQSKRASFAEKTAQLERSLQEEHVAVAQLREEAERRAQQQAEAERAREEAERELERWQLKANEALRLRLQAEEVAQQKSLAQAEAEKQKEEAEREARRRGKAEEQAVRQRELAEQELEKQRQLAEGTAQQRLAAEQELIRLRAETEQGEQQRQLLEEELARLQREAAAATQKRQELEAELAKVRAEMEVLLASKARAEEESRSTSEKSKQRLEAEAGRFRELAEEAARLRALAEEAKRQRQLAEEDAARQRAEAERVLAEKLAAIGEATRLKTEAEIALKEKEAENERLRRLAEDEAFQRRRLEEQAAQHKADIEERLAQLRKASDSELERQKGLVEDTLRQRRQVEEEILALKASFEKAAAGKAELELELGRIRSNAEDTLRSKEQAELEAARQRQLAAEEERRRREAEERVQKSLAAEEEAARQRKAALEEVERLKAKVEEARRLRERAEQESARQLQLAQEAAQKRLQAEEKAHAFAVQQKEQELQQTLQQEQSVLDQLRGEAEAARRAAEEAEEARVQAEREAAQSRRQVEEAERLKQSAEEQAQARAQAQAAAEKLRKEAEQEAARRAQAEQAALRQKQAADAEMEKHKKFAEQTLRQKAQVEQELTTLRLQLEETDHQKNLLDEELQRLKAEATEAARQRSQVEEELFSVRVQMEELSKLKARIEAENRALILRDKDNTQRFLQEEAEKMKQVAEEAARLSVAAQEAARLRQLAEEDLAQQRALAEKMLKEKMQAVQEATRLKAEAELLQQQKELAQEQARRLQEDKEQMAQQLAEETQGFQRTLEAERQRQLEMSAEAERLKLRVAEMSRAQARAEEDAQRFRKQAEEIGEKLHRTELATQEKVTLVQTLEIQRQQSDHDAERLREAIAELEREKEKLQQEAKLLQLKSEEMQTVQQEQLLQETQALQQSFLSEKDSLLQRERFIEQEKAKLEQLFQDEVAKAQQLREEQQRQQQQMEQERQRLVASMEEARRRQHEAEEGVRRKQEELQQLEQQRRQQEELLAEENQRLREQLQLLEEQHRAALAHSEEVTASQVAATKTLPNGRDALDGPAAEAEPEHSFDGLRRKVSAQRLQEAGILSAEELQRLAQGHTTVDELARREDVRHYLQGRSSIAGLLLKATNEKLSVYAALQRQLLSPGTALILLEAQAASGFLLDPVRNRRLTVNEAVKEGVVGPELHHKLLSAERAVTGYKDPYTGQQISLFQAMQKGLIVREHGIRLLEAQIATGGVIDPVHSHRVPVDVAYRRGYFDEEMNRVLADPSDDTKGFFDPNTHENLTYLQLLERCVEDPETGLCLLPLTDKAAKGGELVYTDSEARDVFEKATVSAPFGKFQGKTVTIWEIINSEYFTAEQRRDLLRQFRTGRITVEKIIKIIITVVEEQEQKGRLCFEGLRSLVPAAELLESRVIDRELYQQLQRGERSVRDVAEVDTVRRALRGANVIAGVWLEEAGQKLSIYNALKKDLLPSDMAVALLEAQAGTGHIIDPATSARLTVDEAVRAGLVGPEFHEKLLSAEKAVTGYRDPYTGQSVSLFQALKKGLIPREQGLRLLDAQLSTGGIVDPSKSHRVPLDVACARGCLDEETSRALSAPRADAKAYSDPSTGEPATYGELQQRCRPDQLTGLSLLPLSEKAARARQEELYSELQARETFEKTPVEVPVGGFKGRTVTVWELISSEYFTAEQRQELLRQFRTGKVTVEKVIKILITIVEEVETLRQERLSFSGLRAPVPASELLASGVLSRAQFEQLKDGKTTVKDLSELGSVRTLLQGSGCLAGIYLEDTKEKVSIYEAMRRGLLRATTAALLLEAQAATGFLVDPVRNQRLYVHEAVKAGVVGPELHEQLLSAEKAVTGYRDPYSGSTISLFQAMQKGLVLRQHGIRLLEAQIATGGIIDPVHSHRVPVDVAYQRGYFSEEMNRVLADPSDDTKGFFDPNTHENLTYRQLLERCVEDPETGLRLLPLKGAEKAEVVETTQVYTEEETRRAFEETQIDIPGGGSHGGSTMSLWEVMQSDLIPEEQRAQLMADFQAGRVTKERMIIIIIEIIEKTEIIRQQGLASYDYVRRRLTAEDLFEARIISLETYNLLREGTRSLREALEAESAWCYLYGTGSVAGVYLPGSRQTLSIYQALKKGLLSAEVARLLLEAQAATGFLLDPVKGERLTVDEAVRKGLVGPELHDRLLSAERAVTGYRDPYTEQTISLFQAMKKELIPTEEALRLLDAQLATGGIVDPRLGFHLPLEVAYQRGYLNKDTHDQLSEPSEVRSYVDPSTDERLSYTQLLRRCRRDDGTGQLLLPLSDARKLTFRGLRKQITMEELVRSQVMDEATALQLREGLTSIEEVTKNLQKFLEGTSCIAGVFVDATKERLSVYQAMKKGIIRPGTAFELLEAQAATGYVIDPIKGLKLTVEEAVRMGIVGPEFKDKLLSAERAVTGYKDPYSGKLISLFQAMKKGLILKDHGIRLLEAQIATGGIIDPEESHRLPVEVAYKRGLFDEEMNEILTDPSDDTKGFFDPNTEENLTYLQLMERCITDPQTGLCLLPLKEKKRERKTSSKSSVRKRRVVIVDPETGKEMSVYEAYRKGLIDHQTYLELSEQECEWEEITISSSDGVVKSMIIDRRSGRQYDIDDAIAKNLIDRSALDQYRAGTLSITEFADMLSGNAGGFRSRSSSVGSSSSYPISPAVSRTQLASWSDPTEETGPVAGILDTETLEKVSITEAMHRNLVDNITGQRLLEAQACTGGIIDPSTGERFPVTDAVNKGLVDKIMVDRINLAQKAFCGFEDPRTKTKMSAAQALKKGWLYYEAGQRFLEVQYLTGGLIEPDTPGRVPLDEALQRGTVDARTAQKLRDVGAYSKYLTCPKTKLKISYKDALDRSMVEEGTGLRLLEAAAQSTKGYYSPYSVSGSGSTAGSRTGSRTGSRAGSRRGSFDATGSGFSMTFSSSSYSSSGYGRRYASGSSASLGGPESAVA
UniProt Q9BVK6, sequence (Q9BVK6 whole entry): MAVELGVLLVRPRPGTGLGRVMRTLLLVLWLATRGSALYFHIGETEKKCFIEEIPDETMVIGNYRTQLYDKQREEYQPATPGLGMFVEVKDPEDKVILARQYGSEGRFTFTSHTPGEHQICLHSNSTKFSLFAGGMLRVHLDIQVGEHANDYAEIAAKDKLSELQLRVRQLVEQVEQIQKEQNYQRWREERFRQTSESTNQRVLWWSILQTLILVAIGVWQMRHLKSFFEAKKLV
UniProt P48509, sequence (P48509 whole entry): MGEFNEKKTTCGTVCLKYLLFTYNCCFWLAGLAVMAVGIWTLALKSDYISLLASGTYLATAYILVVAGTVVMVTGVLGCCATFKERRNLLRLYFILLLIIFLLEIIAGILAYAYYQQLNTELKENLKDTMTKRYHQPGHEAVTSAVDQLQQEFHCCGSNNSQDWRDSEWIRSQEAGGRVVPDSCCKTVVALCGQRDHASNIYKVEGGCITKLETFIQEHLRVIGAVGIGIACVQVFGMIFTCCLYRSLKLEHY

| Target | lysine labeling ratio R10:1 |
| --- | --- |
| UniProt Q9UII2 (lysine site: K90) | 6.67 |
| CDH13 (lysine site: K178) (UniProt P55290) | 7.63 |
| CD44 (lysine site: K38) (UniProt P16070) | 5.01 |
| AHNAK (lysine site: K5443) (UniProt Q09666) | 0.97 (active) |
| UniProt P21589 (lysine site: K536) | 1.24 (active) |
| ADAM9 (lysine site: K368) (UniProt Q13443) | 3.66 |
| RPL5 (lysine site: K178) (UniProt P46777) | 4.17 |
| SPTAN1 (lysine site: K30) (UniProt Q13813) | 5.74 |
| LRP1 (lysine site: K2009) (UniProt Q07954) | 3.1 |
| MARS (lysine site: K726) (UniProt P56192) | 0.748 (active) |
| TLN1 (lysine site: K147) (UniProt Q9Y490) | 1.5 (active) |
| UniProt P60866 (lysine site: K8) | 2.33 |
| ANPEP (lysine site: K205) (UniProt P15144) | 2.56 |
| XRCC6 (lysine site: K317) (UniProt P12956) | 3.53 |
| ITGB1 (lysine site: K163) (UniProt P05556) | 2.37 |
| TFRC (lysine site: K145) (UniProt P02786) | 2.7 |
| HSPA9 (lysine site: K394) (UniProt P38646) | 3.32 |
| RBMX (lysine site: K150) (UniProt P38159) | 16.9 |
| SPTAN1 (lysine site: K1543) (UniProt Q13813) | 1.58 (active) |
| UniProt P26012 (lysine site: K515) | 1.07 (active) |

| Target | lysine labeling ratio R10:1 |
| --- | --- |
| MYH9 (lysine site: K1219) (UniProt P35579) | 2.49 |
| TMED9 (lysine site: K95) (UniProt Q9BVK6) | 4.55 |
| UniProt P60660 (lysine site: K81) | 3.44 |
| SERPINH1 (lysine site: K334) (UniProt P50454) | 2.28 |
| RDX (lysine site: K371) (UniProt P35241) | 1.33 (active) |
| UniProt Q15149 (lysine site: K810) | 2.16 |
| PPT1 (lysine site: K191) (UniProt P50897) | 1.31 (active) |
| CLTB (lysine site: K122) (UniProt P09497) | 2.57 |
| ACTN1 (lysine site: K492) (UniProt P12814) | 0.906 (active) |
| IGF2R (lysine site: K1924) (UniProt P11717) | 3.04 |
| CD151 (lysine site: K186) (UniProt P48509) | 6.68 |
| P4HB (lysine site: K328) (UniProt P07237) | 1.54 (active) |
| ITGB1 (lysine site: K551) (UniProt P05556) | 5.51 |
| MAGT1 (lysine site: K66) (UniProt Q9H0U3) | 4.14 |
| SLC3A2 (lysine site: K299) (UniProt P08195) | 6.33 |
| ANXA1 (lysine site: K166) (UniProt P04083) | 1.32 (active) |
| IGF1R (lysine site: K47) (UniProt P08069) | 3.62 |
| ITGAV (lysine site: K581) (UniProt P06756) | 0.709 (active) |
| UniProt Q15149 (lysine site: K2037) | 1.95 (active) |
| HSPA9 (lysine site: K625) (UniProt P38646) | 3.75 |
